In PubChem BioAssay (Tox21):
Inconclusive results are not listed. The source made the active and inactive calls. Unless noted, the call rests on the fitted dose curve; in most records, active means well fitted curve in the direction sought with a large enough effect in the repeat runs; inconclusive means weak or mixed curves; inactive means no such curve, though single readings can be large; an effect the other way counts as inactive or inconclusive.

How the values were obtained:
[1] = qHTS assay to identify small molecule antagonists of the glucocorticoid receptor (GR) signaling pathway - cell viability counter screen (AID 720693); further: nearly all actives have a fitted effect of over 55% in size
[2] = qHTS assay for identifying genotoxic compounds that show differential cytotoxicity against isogenic chicken DT40 cell lines with known DNA damage response pathways - wild type cell line (AID 743012); further: nearly all actives have a fitted effect of over 60% in size
Method in brief: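 Luminescent ATP viability signal (CellTiter-Glo, 30 min RT) recorded after wild type DT40 cells were incubated with compounds for 40 h at 37 C/5% CO2.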

[3] = qHTS assay for identifying genotoxic compounds that show differential cytotoxicity against isogenic chicken DT40 cell lines with known DNA damage response pathways - Rev3 mutant cell line (AID 743014); further: nearly all actives have a fitted effect of over 55% in size
[4] = qHTS assay for identifying genotoxic compounds that show differential cytotoxicity against isogenic chicken DT40 cell lines with known DNA damage response pathways - Rad54/Ku70 mutant cell line (AID 743015); further: nearly all actives have a fitted effect of over 60% in size
[5] = qHTS assay to identify small molecule antagonists of the androgen receptor (AR) signaling pathway - cell viability counter screen (AID 743033; further: nearly all actives have a fitted effect of over 45% in size)
[6] = target: Androgen receptor (Homo sapiens) (UniProt P10275); experiment: qHTS assay to identify small molecule antagonists of the androgen receptor (AR) signaling pathway (AID 743035; active means well fitted inhibition curve with a large enough effect in the signal ratio in the repeat runs, not every such curve was filed as active; the % refers to the signal ratio)
Chain of Androgen receptor (Homo sapiens) (P10275 whole entry, looked up): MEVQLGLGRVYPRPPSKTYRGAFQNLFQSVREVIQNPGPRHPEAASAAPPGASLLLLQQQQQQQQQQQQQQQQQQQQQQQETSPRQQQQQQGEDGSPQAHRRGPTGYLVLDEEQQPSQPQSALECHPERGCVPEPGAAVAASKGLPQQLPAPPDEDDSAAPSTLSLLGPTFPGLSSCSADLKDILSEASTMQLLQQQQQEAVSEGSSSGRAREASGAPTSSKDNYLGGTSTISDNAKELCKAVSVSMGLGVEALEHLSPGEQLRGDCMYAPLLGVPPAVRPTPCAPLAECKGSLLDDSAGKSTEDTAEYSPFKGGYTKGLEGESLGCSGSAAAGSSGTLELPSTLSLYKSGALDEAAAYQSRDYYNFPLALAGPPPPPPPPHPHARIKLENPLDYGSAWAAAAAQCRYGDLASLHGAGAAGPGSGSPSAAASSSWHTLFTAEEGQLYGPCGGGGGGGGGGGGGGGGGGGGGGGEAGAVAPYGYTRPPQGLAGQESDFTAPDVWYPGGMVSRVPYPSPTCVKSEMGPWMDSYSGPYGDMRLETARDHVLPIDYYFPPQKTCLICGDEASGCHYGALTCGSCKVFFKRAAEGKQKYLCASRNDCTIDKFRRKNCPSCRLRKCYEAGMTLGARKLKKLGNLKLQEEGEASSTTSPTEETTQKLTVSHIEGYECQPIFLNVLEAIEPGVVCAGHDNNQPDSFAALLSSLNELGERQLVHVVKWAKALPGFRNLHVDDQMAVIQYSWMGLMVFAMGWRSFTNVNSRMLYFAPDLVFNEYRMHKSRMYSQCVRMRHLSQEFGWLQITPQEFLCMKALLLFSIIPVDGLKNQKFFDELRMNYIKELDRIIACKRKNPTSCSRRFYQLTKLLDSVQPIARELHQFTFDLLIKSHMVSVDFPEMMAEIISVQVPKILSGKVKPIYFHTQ
Method in brief: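 Quantitative HTS of the Tox21 10K library used HEK293 AR-UAS-bla cells stimulated with R1881 alongside compound for 16 h at 37C, followed by beta-lactamase FRET detection (LiveBLAzer B/G, 2 h, RT).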

[7] = target: Androgen receptor (Homo sapiens) (UniProt P10275); experiment: qHTS assay to identify small molecule agonists of the androgen receptor (AR) signaling pathway (AID 743036; active means well fitted activation curve with a large enough effect in the signal ratio in the repeat runs, with a control signal flat, not every such curve was filed as active; the % refers to the signal ratio)
Method in brief: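 Agonist activity was scored by beta-lactamase reporter fluorescence in stably transfected HEK293 cells exposed to compounds for 16 h at 37C and 5% CO2. Substrate loading took 2 h at room temperature.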

[8] = target: Androgen receptor (Homo sapiens) (UniProt P10275); experiment: qHTS assay to identify small molecule agonists of the androgen receptor (AR) signaling pathway using the MDA cell line (AID 743040; further: nearly all actives have a fitted effect of over 20% in size)
Method in brief: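 Stable MMTV-luciferase reporter in MDA-kb2 cells; note the promoter carries GR as well as AR response elements. 16 h compound treatment, 37C, 0% CO2; ONE-Glo luminescence endpoint.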

[9] = qHTS assay to identify small molecule antagonists of the androgen receptor (AR) signaling pathway using the MDA cell line - cell viability counter screen (AID 743041; further: nearly all actives have a fitted effect of over 45% in size)
Method in brief: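 Using the breast carcinoma line MDA-kb2 AR-luc, test chemicals were co-incubated with R1881 for 16 h; CellTiter-Fluor reagent, added at 15.5 h, provided a fluorescence measure of live cells.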

[10] = target: Androgen receptor (Homo sapiens) (UniProt P10275); experiment: qHTS assay to identify small molecule antagonists of the androgen receptor (AR) signaling pathway using the MDA cell line (AID 743042; further: nearly all actives have a fitted effect of over 55% in size)
Method in brief: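 Antagonist mode: compounds plus R1881 agonist added to MDA-kb2 AR-luc cells, incubated 16 h at 37C. Luciferase reporter luminescence quantified, with multiplexed CellTiter-Fluor readout for cell viability.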

[11] = qHTS assay to identify small molecule antagonists of the thyroid receptor (TR) signaling pathway - cell viability counter screen (AID 743064); further: nearly all actives have a fitted effect of over 50% in size
Method in brief: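 Same-well viability check: GH3.TRE-Luc cells stimulated with 1 nM T3 alongside test compound for 23.5 h, followed by CellTiter-Fluor fluorescence.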

[12] = qHTS assay to identify small molecule antagonists of the thyroid receptor (TR) signaling pathway (AID 743065); further: series mostly up to about 70 µM; nearly all actives have a fitted effect of over 55% in size
Method in brief: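 Antagonism measured as loss of luciferase signal in GH3 cells stably carrying a TRE-luciferase reporter, co-treated with compound and T3 (1 nM final) for 23.5 h at 37 C. Viability was read in the same well by CellTiter-Fluor.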

[13] = tested on: thyroid hormone receptor (rat, GH3 cells); experiment: qHTS assay to identify small molecule agonists of the thyroid receptor (TR) signaling pathway (AID 743066; calls by dose curve)
[14] = target: Estrogen receptor (Homo sapiens) (UniProt P03372); experiment: qHTS assay to identify small molecule antagonists of the estrogen receptor alpha (ER-alpha) signaling pathway (AID 743069; active means well fitted curve in the direction sought with a large enough effect in the signal ratio in the repeat runs, not every such curve was filed as active; the % refers to the signal ratio)
Chain of Estrogen receptor (Homo sapiens) (P03372 whole entry, looked up): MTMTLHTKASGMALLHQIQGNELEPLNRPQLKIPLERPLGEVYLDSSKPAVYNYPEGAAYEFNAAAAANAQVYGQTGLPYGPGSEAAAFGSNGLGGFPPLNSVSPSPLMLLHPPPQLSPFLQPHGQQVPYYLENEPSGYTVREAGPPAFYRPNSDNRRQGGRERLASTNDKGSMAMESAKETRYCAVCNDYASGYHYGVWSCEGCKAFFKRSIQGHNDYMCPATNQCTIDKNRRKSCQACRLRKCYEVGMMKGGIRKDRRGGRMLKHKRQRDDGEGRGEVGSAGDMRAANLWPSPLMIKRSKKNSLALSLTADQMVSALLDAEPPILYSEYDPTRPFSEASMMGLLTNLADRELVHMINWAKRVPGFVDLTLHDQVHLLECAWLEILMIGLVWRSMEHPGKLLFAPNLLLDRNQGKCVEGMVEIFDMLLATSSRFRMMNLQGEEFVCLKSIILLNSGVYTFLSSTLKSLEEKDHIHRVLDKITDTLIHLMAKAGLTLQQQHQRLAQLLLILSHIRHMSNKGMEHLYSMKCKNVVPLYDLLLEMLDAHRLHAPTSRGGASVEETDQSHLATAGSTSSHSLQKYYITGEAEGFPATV
Method in brief: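 Fluorescence intensity from a beta-lactamase FRET substrate served as the read-out. Cells: HEK293 with stably integrated ER-alpha-UAS-bla reporter. Agonist 17beta-estradiol was co-added with compounds; incubation 18 hr at 37C, substrate 2 hr at room temperature.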

[15] = qHTS assay to identify small molecule antagonists of the estrogen receptor alpha (ER-alpha) signaling pathway - cell viability counter screen (AID 743074; calls by dose curve; further: nearly all actives have a fitted effect of over 45% in size)
[16] = target: Estrogen receptor (Homo sapiens) (UniProt P03372); experiment: qHTS assay to identify small molecule agonists of the estrogen receptor alpha (ER-alpha) signaling pathway (AID 743075; calls by dose curve)
[17] = target: Estrogen receptor (Homo sapiens) (UniProt P03372); experiment: qHTS assay to identify small molecule agonists of the estrogen receptor alpha (ER-alpha) signaling pathway using the BG1 cell line (AID 743079); further: nearly all actives have a fitted effect of over 20% in size
[18] = qHTS assay to identify small molecule antagonists of the estrogen receptor alpha (ER-alpha) signaling pathway using the BG1 cell line (AID 743080; calls by dose curve;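 further: BG1 cells stimulated with 17beta-estradiol alongside compound; series mostly up to about 70 µM; nearly all actives have a fitted effect of over 25% in size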)
Method in brief: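 Endogenous full-length ER-alpha in BG1-Luc-4E2 cells drives a stably integrated 4×ERE luciferase gene; compounds were tested against 17beta-estradiol over 21.5 h, with luminescence and multiplexed viability fluorescence recorded.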

[19] = qHTS assay to identify small molecule antagonists of the estrogen receptor alpha (ER-alpha) signaling pathway using the BG1 cell line - cell viability counter screen (AID 743081);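 further: compound given together with 17beta-estradiol as the ER stimulus; series mostly up to about 70 µM; nearly all actives have a fitted effect of over 45% in size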
Aromatase (Homo sapiens) = Aromatase (Homo sapiens) (UniProt P11511); experiment: qHTS assay to identify aromatase inhibitors (AID 743083)
Chain of Aromatase (Homo sapiens) (P11511 whole entry, looked up): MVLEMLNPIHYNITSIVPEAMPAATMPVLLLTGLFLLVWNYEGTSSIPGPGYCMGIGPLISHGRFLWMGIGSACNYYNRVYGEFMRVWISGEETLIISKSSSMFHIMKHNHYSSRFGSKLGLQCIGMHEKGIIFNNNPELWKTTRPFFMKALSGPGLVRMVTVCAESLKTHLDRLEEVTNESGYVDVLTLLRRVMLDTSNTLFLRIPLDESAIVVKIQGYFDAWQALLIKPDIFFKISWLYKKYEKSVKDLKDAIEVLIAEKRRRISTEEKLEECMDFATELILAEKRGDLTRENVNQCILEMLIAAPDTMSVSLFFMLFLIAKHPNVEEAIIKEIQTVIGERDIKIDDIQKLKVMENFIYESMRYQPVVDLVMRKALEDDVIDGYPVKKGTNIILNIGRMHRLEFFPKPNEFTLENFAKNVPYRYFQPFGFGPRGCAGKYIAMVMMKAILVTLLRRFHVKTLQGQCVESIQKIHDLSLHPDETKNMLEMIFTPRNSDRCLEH

Measured: Potency

O=C(O)C(=O)Cc1ccccc1
inactive: all assays above

COc1cc(NS(=O)(=O)c2ccc(N)cc2)nc(OC)n1
not listed: [18]
inactive: all other assays above

CCC(CC)CO
not listed: [7]
inactive: all other assays above

OCCC(F)(F)C(F)(F)C(F)(F)C(F)(F)C(F)(F)C(F)(F)C(F)(F)C(F)(F)F
not listed: [6] | [14]
inactive: all other assays above

CC(C)(C)NC(N)=O
not listed: [7]
inactive: all other assays above

Nc1ccc(S(=O)(=O)Nc2ccc(Cl)nn2)cc1
inactive: all assays above

CCCCCCCCOS(=O)(=O)O
not listed: [6] | [7] | [8] | [10]
inactive: all other assays above

C=C(C)C(=O)OCC(C)(C)COC(=O)C(=C)C
not listed: [6] | [7] | [8] | [10]
inactive: all other assays above

CC(C)C(=O)OCCc1ccccc1
not listed: [6] | [7] | [8] | [10]
inactive: all other assays above

CCCCCCN
not listed: [6] | [7] | [8] | [10]
inactive: all other assays above

C=C(C)C(=O)OCCN(CC)CC
not listed: [6] | [11] | [14] | [16] | [17] | [18]
inactive: all other assays above

C=C(C)C(=O)OCc1ccccc1
not listed: [6] | [7] | [8] | [10]
inactive: all other assays above

CC(C)CCCC(C)(C)O
not listed: [6] | [7] | [8] | [10]
inactive: all other assays above

CC1(C)S[C@@H]2[C@H](N=CN3CCCCCC3)C(=O)N2[C@H]1C(=O)O
not listed: [6] | [7] | [8] | [10]
inactive: all other assays above
